Out of some 2,000 compounds screened, about 1,300 (65%) were called active. So high a share suggests a set chosen from earlier hits. Only a sample is shown. Unmarked numbers belong to inactive results. No stated cut-off is given here; in the data, active means inhibition above about 43%; inactive means the rest.

Prolyl endopeptidase-like (Homo sapiens), sequence (Q4J6C6 whole entry, looked up): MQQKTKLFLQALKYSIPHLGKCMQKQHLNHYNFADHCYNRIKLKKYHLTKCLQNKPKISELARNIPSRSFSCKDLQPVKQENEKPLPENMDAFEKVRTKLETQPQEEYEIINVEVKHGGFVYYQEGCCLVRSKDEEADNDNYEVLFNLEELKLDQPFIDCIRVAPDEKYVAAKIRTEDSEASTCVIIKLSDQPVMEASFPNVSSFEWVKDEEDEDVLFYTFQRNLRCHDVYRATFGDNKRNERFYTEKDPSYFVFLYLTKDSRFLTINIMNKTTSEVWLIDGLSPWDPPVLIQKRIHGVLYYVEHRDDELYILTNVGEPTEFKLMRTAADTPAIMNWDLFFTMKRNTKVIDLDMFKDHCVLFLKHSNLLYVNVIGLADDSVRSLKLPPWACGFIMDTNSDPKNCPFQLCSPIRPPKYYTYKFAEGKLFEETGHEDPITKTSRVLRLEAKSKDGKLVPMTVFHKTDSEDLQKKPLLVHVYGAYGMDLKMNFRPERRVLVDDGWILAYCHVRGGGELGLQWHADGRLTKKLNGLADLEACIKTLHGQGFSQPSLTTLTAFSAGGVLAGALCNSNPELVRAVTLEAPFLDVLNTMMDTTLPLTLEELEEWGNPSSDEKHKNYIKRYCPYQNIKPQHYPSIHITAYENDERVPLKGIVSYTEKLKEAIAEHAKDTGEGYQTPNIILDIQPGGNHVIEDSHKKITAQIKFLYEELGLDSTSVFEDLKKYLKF

This assay has as its target Prolyl endopeptidase-like (Homo sapiens) (UniProt Q4J6C6). In words: human PREPL enzyme inhibitors, confirmation, biochemical, fluorescence polarization (AID 2803).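 Further: 0% = protein with DMSO and 100% = wells lacking protein.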 As to conditions: recombinant PREPL, fluorescence polarization activity probe; at 5.96 µM; hits give high values. For orientation: Polarisation of emitted light reports the rotation of a fluorescent probe.
On to `CCOc1cccc(=NC2CCCCC2)c2c(C)[nH]c(C)c12`, for which the inhibition – broadly, the share of the control response that was lost under treatment – was 54.4% (active).

With `COc1ccc2[nH]c3c(c2c1)CCN[C@H]3C`, the inhibition was 23.7%.

For `O=C(NCC(c1cccnc1)N1CCN(c2ccccc2)CC1)Oc1ccccc1` (stereo not drawn), the inhibition is 39.3%.

Values taken from PubChem BioAssay AID2803 (The Scripps Research Institute Molecular Screening Center, 2010).
